Screening data as filed in PubChem.
In the library only some 8.2% were active in any assay of this set; here they are far more common.
KB-V1 MDR tox: KB-V1 MDR subline cytotoxicity. KB-V1 MDR cells viability, CellTiter-Glo, 72 h. Potency, µM (titrated, usually from 46.1 µM), hits mostly cytotoxic. hit rate 3.4% among 400,000. AID 1347076; further: nearly all actives have a fitted effect of over 60% in size
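In this primary screen, KB-V1 cells overexpressing P-gp are incubated with library compounds (lowest to highest concentration) for 72 h at 37 degrees C before a luminescent ATP viability read.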
MCF10A rerep: induces DNA re-replication in MCF 10a normal breast cells. MCF 10A DNA re-replication, Hoechst nuclear intensity, 48 h. Potency, µM (series often up to 46.1 µM), usual class: activators. hit rate 2.9% among 350,000; further: nearly all actives have a fitted effect of over 50% in size
SW480 rerep: DNA re-replication induction in SW480 cells | AID 624297 | Potency, µM (doses to about 46.1 µM), hits mostly activators | SW480 DNA re-replication, Hoechst DNA content imaging, 48 h | hit rate 1.8% among 340,000; further: nearly all actives have a fitted effect of over 55% in size
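Hoechst fluorescence of nuclei (405 nm excitation, 500-530 nm emission) measured by plate-scanning imager after 48 hr compound exposure at 37 C; re-replication scored as increased number of nuclei with elevated intensity.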
KB-3-1 cytotox: KB-3-1 parental cell cytotoxicity | KB-3-1 viability, CellTiter-Glo ATP luminescence, 72 h | Potency, µM (doses to about 46.1 µM), usual class: cytotoxic | hit rate 1.4% among 400,000; further: nearly all actives have a fitted effect of over 60% in size
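KB-3-1 cells, DMEM (no phenol red) + 10% FBS; compound by pin transfer, 72 h, 37 °C. Readout: CellTiter-Glo luminescence after 10 min. Data normalized, curve-fitted.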
ELG1 repair inh: ELG1-dependent DNA repair inhibition; HEK293T ELG1-luciferase reporter, luminescence, 16 h; DNA damage induced by 5-fluorouridine; Potency, µM (doses to about 46.1 µM), most hits filed as inhibitors; hit rate 2.3% among 330,000; AID 504467; further: nearly all actives have a fitted effect of over 55% in size
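HEK293T cells expressing luciferase-tagged ELG1 (2,000/well) received 5-Fluorouridine plus compound or DMSO for 16 hr at 37 °C. Luciferase was read by ONE-Glo luminescence after 30 min at room temperature.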
Numbers stand for hits; i = inactive; ? = inconclusive; nt = no result given; ! = not active in a repeat. The call rests on the fitted dose curve; in most records, active means well fitted curve in the direction sought with a large enough effect; inconclusive means small, poorly fitted or top-dose-only effect, or another doubt; inactive means no such curve, though single readings can be large; an effect the other way counts as inactive or inconclusive.

SMILES	KB-V1 MDR tox	MCF10A rerep	SW480 rerep	KB-3-1 cytotox	ELG1 repair inh
O=C(Nc1ccc(Cl)c(C(F)(F)F)c1)c1ccncc1	?	i	i	i	i
Nc1c(-c2ccc(F)cc2)nc2ncccn12	i	nt	nt	i	nt
Cc1ccc(CN(c2ccc(C(=O)N3CCc4ccccc4C3)cc2)S(C)(=O)=O)cc1	i	i	i	i	16µM
CCOc1cc(/C=C(/C#N)c2nc3ccccc3[nH]2)ccc1OCc1ccc(C(=O)O)o1	i	i	i	?	i
O=C(CNC(=O)CNC(=O)c1ccc(Cl)cc1Cl)NCc1cccc(Cl)c1	i	i	i	i	i
Cc1ccc(Cl)cc1N1CCN(C(=O)COc2ccc(S(=O)(=O)NC(C)C)cc2)CC1	?	i	i	?	7.3µM
Cc1ccc(NC(=O)CCN2CCN(C/C=C/c3ccccc3)CC2)cc1	i	?	?	i	i
CCC(=O)N1CCN(c2ccnc3cc(Cl)ccc23)CC1	i	i	i	i	i
CCOC(=O)Cn1nc(C)cc1NC(=O)c1cc(OC)c(OC)c(OC)c1	i	23.1µM	i	i	?
Cc1ccc(S(=O)(=O)N(C)C[C@@H]2Oc3ccc(NC(=O)CCC(F)(F)F)cc3CC(=O)N([C@@H](C)CO)C[C@@H]2C)cc1	i	3.7µM	3.7µM	?	i
O=C(Nc1cccc(C(=O)O)c1)/C(=C\c1ccc2c(c1)OCO2)NC(=O)c1ccco1	i	0.58µM	i	i	i
COc1ccc(OC)c(-c2nnc3n2N=C(c2ccc(OC)c(OC)c2)CS3)c1	?	?	?	?	i
CC(=O)N(C)C[C@@H]1Oc2ncc(Br)cc2C(=O)N([C@H](C)CO)C[C@@H]1C	i	nt	nt	i	nt
Cc1nc([N+](=O)[O-])c(Br)n1CC(=O)c1ccc(F)cc1	i	21µM	?	i	i
COc1ccc(-c2nnc(CSc3ncnc4sc5c(c34)CCC5)o2)cc1OC	21µM	i	?	i	i
Cc1ccc(S(=O)(=O)N2CCOCC2)cc1NC(=O)COC(=O)/C=C/c1ccc(F)cc1	?	i	i	i	i
O=C(NNc1c2ccccc2nc2ccccc12)c1ccc(O)cc1O	i	i	i	i	i
O=C(COc1ccccc1)NCC(c1ccco1)N1CCN(c2ccc(F)cc2)CC1 (centres undefined)	i	i	?	i	?
COc1ccc(/C=C/C(=O)Nc2ccc(-c3nnc4n3CCCCC4)cc2)c(OC)c1	i	i	i	i	23.1µM
O=C(CNC(=O)c1ccccc1F)N/N=C/c1cc(Br)ccc1OCc1ccccc1	i	i	?	i	8.2µM
CCCNC(=O)C1(CC2CC(c3ccccc3)=NO2)CCN(C(=O)Cc2ccc(F)cc2)CC1 (centres undefined)	i	i	i	?	nt
COc1ccc(OCc2nc3ccccc3n2C(C)c2ccccc2)cc1 (centres undefined)	i	nt	nt	i	nt
N#Cc1cccc(C(=O)Nc2cc(S(=O)(=O)N3CCOCC3)ccc2N2CCCC2)c1	i	i	i	i	?
O=C(CC1SC(N2CCOCC2)=NC1=O)Nc1cccc(C(F)(F)F)c1 (centres undefined)	?	i	i	i	i
Cc1ccc(S(=O)(=O)c2c[nH]c3cc4c(cc3c2=O)OCO4)cc1	nt	nt	nt	nt	i
SMILES	KB-V1 MDR tox	MCF10A rerep	SW480 rerep	KB-3-1 cytotox	ELG1 repair inh
COc1ccc(CCNC(=O)CCN2C(=O)c3cccc4cccc(c34)C2=O)cc1OC	i	i	i	i	i
CN1OC[C@@H]2CN(S(=O)(=O)c3cccc4ccccc34)[C@H](c3ccc(-c4ccccc4)cc3)C[C@@H]21	i	nt	nt	?	nt
O=C1CC(C(=O)Nc2ccccc2)S/C(=N\NC(=O)c2ccccc2Cl)N1 (centres undefined)	i	i	i	i	i
FC(F)(F)c1cccc(Cn2nnnc2-c2ccc(Cl)cc2)c1	15µM	i	i	?	i
O=C(c1ccccc1)c1nn(-c2ccc(Cl)cc2)c(=O)cc1C(F)(F)F	18µM	12µM	?	?	?
CCOC(=O)c1ccc(CNC(=O)CSc2nc(NC(=O)c3ccccc3)c3c(C)c(C)oc3n2)cc1	i	i	i	i	15µM
CCN(CC)CCNC(=O)C(=O)NCC(c1cccnc1)N1CCN(c2ccc(F)cc2)CC1 (centres undefined)	i	nt	nt	i	nt
N#Cc1cnn(-c2cc(Cl)ccc2Cl)c1N	i	nt	nt	i	nt
COc1cc2c3c(c1OC)-c1cc4c(cc1CC3(C#N)N(C(=O)c1ccccc1)CC2)OCO4 (centres undefined)	3.26µM	i	i	i	nt
CC1(C(=O)NCc2ccco2)Cc2c(-c3cccc(C(N)=O)c3)ccnc2O1 (centres undefined)	i	nt	nt	10.3µM	nt
CN(Cc1ccccc1)c1nc(N)c([N+](=O)[O-])c(NCc2ccccc2)n1	18µM	?	i	?	i
N#CC1C=Cc2c(ccc3ccccc23)N1C(=O)c1ccccc1 (centres undefined)	i	1.5µM	3.7µM	0.46µM	nt
COC(=O)[C@]12CCCCC=C1N(Cc1ccc3c(c1)OCO3)C(=O)[C@H](CC(=O)NCCc1ccccc1OC)C2	i	nt	nt	i	nt
CCOC(=O)c1ccc(Nc2ncnc3c2cnn3C)cc1	i	i	i	i	i
c1nc(SSc2ncnc3nc[nH]c23)c2[nH]cnc2n1	2.3µM	?	?	5.2µM	nt
COc1ccc(N(Cc2cc3ccccc3[nH]c2=O)S(C)(=O)=O)cc1	16µM	i	i	i	i
Cc1ccc(Cn2c(=O)c3c(nc4n3CCN4Cc3ccco3)n(C)c2=O)cc1	?	i	i	i	?
CCCn1nc(C(=O)Nc2cccc(C(=O)OC)c2)c2ccccc2c1=O	?	i	i	i	23.1µM
c1ccc(Cc2nnc(Sc3ccccc3)c3ccccc23)cc1	i	?	14.6µM	i	?
O=S(=O)(CC(CN1CCCCC1)N1CCCCC1)c1ccccc1 (centres undefined)	i	6.5µM	?	i	?
CCn1cc(C(=O)N2CCN(c3cccc(Cl)c3)CC2)c2cc(OC)c(OC)cc2c1=O	21µM!	?	?	?	?
COc1cc2c(cc1OC)CN(C(=O)CCNS(=O)(=O)c1ccccc1F)CC2	i	i	i	i	i
Cc1ccc(-n2c(O)c(/C=N/NC(=O)C3COc4ccccc4O3)c3ccccc3c2=O)cc1 (centres undefined)	?	?	?	?	i
Cc1ccc2nc(SCC(=O)Nc3ccc(F)cc3F)nc(=O)n2c1	i	i	i	i	?
CC(=O)Nc1ccc(S(=O)(=O)c2c(N)n(CCN3CCOCC3)c3nc4ccccc4nc23)cc1	i	i	i	i	i
CC(C)c1cc(CN2C(C)COCC2C)cc(C(C)C)c1O (centres undefined)	16.4µM	i	i	?	nt
COc1ccc(NS(=O)(=O)c2cc(C(=O)N3CCN(C(C)=O)CC3)ccc2Cl)cc1	i	i	i	i	i
COC(=O)c1cc(C)sc1NC(=O)CN1CCN(C(=O)c2ccco2)CC1	?	i	?	i	21µM
O=C(N/N=C/c1c(O)n(-c2ccccc2Cl)c(=O)c2ccccc12)C1COc2ccccc2O1 (centres undefined)	?	21µM	?	?	?
